From PubChem BioAssay
D1 PAM: potentiators of human D1 dopamine receptor; P21728; 360,000 compounds, 0.036% hits; potentiation, % at 10 µM; HEK293 TREx D1 cells, calcium flux, dopamine EC20 potentiation; AID 504651; in the data active = potentiation above about 30%
Target sequence (P21728 whole entry, looked up): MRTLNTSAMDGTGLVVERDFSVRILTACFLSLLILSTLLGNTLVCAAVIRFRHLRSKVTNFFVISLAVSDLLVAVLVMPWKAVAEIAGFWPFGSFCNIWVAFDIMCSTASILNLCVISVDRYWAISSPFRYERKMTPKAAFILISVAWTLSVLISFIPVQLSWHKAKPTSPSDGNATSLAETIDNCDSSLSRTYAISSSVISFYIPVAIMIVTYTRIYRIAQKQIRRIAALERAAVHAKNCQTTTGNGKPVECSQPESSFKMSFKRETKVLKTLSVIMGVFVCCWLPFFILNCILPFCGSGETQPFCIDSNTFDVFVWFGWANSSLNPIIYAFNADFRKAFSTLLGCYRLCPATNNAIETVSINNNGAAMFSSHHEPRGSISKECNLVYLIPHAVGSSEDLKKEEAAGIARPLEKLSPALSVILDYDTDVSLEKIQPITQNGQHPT
D3 antag: blocks the human D3 dopamine receptor; P35462; D3R cells, DiscoveRx beta-arrestin luminescence, antagonist mode; stronger effect = lower value; max response, negative = inhibition, %; 360,000 compounds, 2.5% hits; AID 652054; in the data active = max response below about -50%; inconclusive = no clear call, values can overlap the other calls
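Cells expressing the human receptor were seeded at 1500 cells/well, incubated overnight at 37 degrees C in 5% CO2, then exposed to library compounds with dopamine controls for 90 minutes at 37 degrees C before luminescent detection.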
D1 agonist: activates the human D1 dopamine receptor | P21728 | HEK293 T-REx D1 cells, calcium flux, agonist mode | activation, % at 2 µM | 360,000 compounds, 1% hits | AID 504660; in the data active = activation above about 30%
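Inducible HEK293 T-REx D1 cells, force-coupled to calcium signalling, were plated at 4000 cells/well with tetracycline and held overnight at 30 C. After no-wash calcium dye loading, compound-evoked calcium rise over 180 s flagged agonists.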
D3 ag: D3 dopamine receptor (human) agonism; P35462; D3R DiscoveRx beta-arrestin cells, luminescence, 90 min; max activation, %; 410,000 compounds, 0.58% hits; in the data active = max activation above about 30%
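Agonist mode: compounds and dopamine controls were applied to plated cells for 90 min at 37 degrees C after an overnight attachment at 1500 cells/well. Luminescent read-out followed 30 - 60 minutes at room temperature with DiscoveRx detection reagent.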
D1 antag: human D1 dopamine receptor antagonism; P21728; 360,000 compounds, 3.2% hits; HEK293 TREx D1 cells, calcium flux, dopamine EC80; stronger effect = lower value; activity change, negative = inhibition, % at 10 µM; in the data active = activity change below about -30%
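Kinetic fluorescence of a calcium dye serves as the read-out. D1-expressing Hek293 Trex cells, induced overnight at 30 C, are exposed to compound for 180 s before an EC80 dopamine addition, then read 180 s further.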
Large screens that a line does not name were inactive; ! = not confirmed by another sample. Only some compounds are listed: those with a hit (about 6% of all), similar ones and a draw of the others.

O=C(NCc1nc(-c2ccc(C(F)(F)F)cc2)no1)Nc1ccc(OC(F)(F)F)cc1	D1 antag -36.7
Clc1ccc(CN2CCC(c3nc4ccc(Cl)cc4[nH]3)CC2)cc1	D3 antag -74
Oc1ccc(-c2ccccc2)cc1CN1CCCCCC1	D3 antag -93
O=C(NC(=S)Nc1ccc(CN2CCOCC2)cc1)c1ccc([N+](=O)[O-])cc1	D3 antag -50.1
CCc1cccc(C)c1NC(=O)c1cc(S(=O)(=O)NCc2ccccc2Cl)ccc1F	none (no result: D3 antag)
O=C(NCc1ccccc1CN1CCCC1)c1ccc(OCc2cscn2)cc1	none (no result: D1 PAM)
CCC(C)(C)C1CCc2[nH]nc(C(=O)NC3CCCCC3)c2C1 (configuration not stated)	D3 antag -62
O=C(CCN1CCc2ccccc2C1)Nc1ccccc1	D3 antag -73
CCC(C)(C)NC(=O)CN(C(=O)c1snc(C(N)=O)c1N)c1ccc2nc(C)sc2c1	D1 antag -55.5
Cc1csc(NC(=O)c2sc3nc(-c4cccs4)ccc3c2N)n1	D1 agonist 73.3, D3 ag 39.4
CCOc1cc(C(=O)Nc2ccc(-c3nc4ccccc4s3)cc2Cl)cc(OCC)c1OCC	none (no result: D3 antag)
COCc1cc(C)nc(N2CCN(Cc3ccccc3)CC2)c1C#N	D3 antag -90
CCCCCn1c(=O)[nH]c2cc(C(=O)NCCN3CCC(C)CC3)ccc2c1=O	none
O=c1c(N=Nc2ccccc2)c[nH]n1-c1ccccc1	D3 antag -62 (no result: D1 PAM, D1 agonist, D1 antag)
Cc1noc(/C=C/N(C)C)c1S(=O)(=O)N1CCN(c2ccccc2)CC1	D1 antag -37
Cc1c(Cl)cccc1NC(=O)Cn1c(=O)cc(C)c2c(C)nn(-c3cccc(F)c3)c21	none (no result: D3 antag)
COc1ccc(Br)cc1CN(C)CC(=O)NCc1ccc(F)cc1	none
CCN(C[C@H]1N[C@@](CC)(C(=O)OC)[C@H]2C(=O)N(Cc3ccccc3)C(=O)[C@@H]12)C(=O)c1ccc(C)cc1	D3 ag 55 (no result: D1 PAM, D1 agonist, D1 antag)
O=C(NCc1ccccc1)NC1COc2ccccc2C1 (configuration not stated)	none (no result: D3 antag)
Cc1cccc2sc(N(CCCN(C)C)C(=O)COc3ccccc3)nc12	D1 agonist 64 (no result: D3 antag)
COc1cc(CN(C(=O)c2ccccc2[N+](=O)[O-])c2ccccn2)cc(OC)c1OC	none (no result: D3 antag)
CC(C)CCN(C(=O)Nc1ccc(Cl)cc1)C1CCN(C(C)C)CC1	D3 antag -59
Cc1ccc(NC(=O)CSc2nnc3nc(C)cc(C)n23)cc1	none (no result: D3 antag)
O=C(NCc1ccc(Cl)cc1)C(=O)c1cn(CC(=O)N2CCOCC2)c2ccccc12	none
COc1cc(C(=S)N2CCOCC2)ccc1OC(=O)c1cc([N+](=O)[O-])c(C)c([N+](=O)[O-])c1	none
CCOC(=O)c1c(NC(C)=O)c2c3c(sc2n1Cc1nc(-c2cccc(Cl)c2)oc1C)CCCC3	D1 antag -37 (no result: D3 antag)
C(=C\c1ccccc1)/CN1CCN(C(c2cc3ccccc3o2)c2nnnn2Cc2ccccc2)CC1 (configuration not stated)	D3 antag -104 (no result: D1 PAM, D1 agonist, D1 antag)
CCN(CC)c1ccc(/C=C/C(=O)c2cccnc2)cc1	none
Cc1ccc(C)c(CN2CCC(n3nccc3NC(=O)CCCc3ccccc3)CC2)c1	D3 antag -65
O=[N+]([O-])c1ccc(O)c(/C=N/Nc2nn[nH]n2)c1	D3 antag inconclusive
COc1ccc(-n2nc(C#N)c(Cl)cc2=O)cc1	D3 antag -104
COc1ccc(NC(=O)Cn2cc(S(=O)(=O)c3ccccc3)c(=O)c3cc(C)ccc32)cc1Cl	none (no result: D3 antag)
C#CCOCCOCCOCCNc1nc(N2CCN(C(=O)Cn3cc(CCCCN)nn3)CC2)nc(N2CCN(C(=O)Cn3cc(CCCCN)nn3)CC2)n1	none
COc1cccc(N2CCN(C(=O)C3CCCN(S(=O)(=O)c4cccc5nsnc45)C3)CC2)c1 (configuration not stated)	none (no result: D3 antag)
Cc1c(Cl)cccc1-n1c(SCC(=O)NCc2ccccc2)nc2n[nH]c(C)c2c1=N	none (no result: D3 antag)
CCC(C)C(NC(=O)c1ccccc1)C(=O)Nc1ccc(S(=O)(=O)Nc2cc(C)nc(C)n2)cc1 (configuration not stated)	D1 antag -58.5
Brc1ccccc1OCCCN1CCOCC1	D3 antag -51
COc1ccc2c(c1)c(=O)c(C(=O)c1ccc(F)cc1)cn2CC(=O)Nc1ccc2c(c1)OCO2	none (no result: D3 antag)
O=C(C(Cc1ccccc1)n1cccc1)N1CCN(c2cccc(Cl)c2)CC1 (configuration not stated)	none (no result: D1 PAM)
COc1ccc(C)cc1NC(=O)c1ccc2nc(Cc3ccccc3)oc2c1	none (no result: D3 antag)
COc1ccc(Nc2nc(OC)nc(OC)n2)cc1	none
COc1cccc(C2CC(c3cccc(Br)c3)n3ncnc3N2)c1 (configuration not stated)	D1 antag -57
Clc1cccc(CN2CCN(Cc3ccco3)CC2)c1	D3 antag -66
O=C(CSc1n[nH]c(=O)n1C1CC1)Nc1ccccc1	none
CCn1c(C)c(C)c2cc(C(=O)NCCN3CCCCCC3)ccc21	D3 antag -81
COc1ccc(CNC(=O)CN2CCC(C(=O)c3ccc(OC)cc3)CC2)cc1	D3 antag inconclusive
COc1ccc(C2(CNC(=O)C(=O)Nc3ccc(C)c(Cl)c3)CCCC2)cc1OC	none (no result: D3 antag)
CCOc1ccc(-c2nc(S(=O)(=O)c3ccccc3)c(NC)o2)cc1	none
COc1ccc(-c2noc(CN(C(=O)C(C)Oc3ccc(C)cc3)C(C)C)n2)cc1 (configuration not stated)	none (no result: D3 antag)
Cc1ccc(-c2nnc(N3CCCCC3)c3ccccc23)cc1S(=O)(=O)N1CCN(C)CC1	D3 antag -83
CCOC1(OCC)N=C(N)C2(C#N)C(c3cccc(C)c3)C12C#N (configuration not stated)	D1 antag -82.4
Cc1ccccc1S(=O)Cc1ccc(C(=O)NC2CCCCCC2)o1 (configuration not stated)	none (no result: D3 antag)
CCn1cc(Cl)c(C(=O)Nc2cccc(C(F)(F)F)c2)n1	D1 antag -36
O=C(NCCN1CCc2ccccc2C1)Nc1ccc(F)cc1	D3 antag -77.2
C=C(Br)CN1[C@@H](Cc2ccccc2)[C@H](O)[C@@]23C=C[C@@H](C[C@@H]2S1(=O)=O)O3	none (no result: D1 PAM, D1 agonist, D1 antag)
Cc1cccc2c1NC(=O)C2=O	none (no result: D1 PAM, D1 agonist, D1 antag)
CCOC(=O)Cn1c(=O)n(-c2ccccc2OC)c2nc(-c3ccccc3C)nc(C(N)=O)c21	none (no result: D3 antag)
COc1ccccc1C(=O)N1CCN(Cc2cc(=O)oc3cc(C)ccc23)CC1	none (no result: D3 antag)
COc1ccc(OC)c(/C=C/C(=O)N2C(=O)c3cccc(N)c3C2=O)c1	D3 antag -65
